# Legend:
# [1] = biological target: T1, Aspartate--tRNA(Asp/Asn) ligase (Mycobacterium tuberculosis (strain ATCC 25618 / H37Rv)) (UniProt P9WFW3); assay: Assay for Asp RNA synthetase-1 from Mycobacterium tuberculosis; assay type: functional; set-up: scale not given: direction of the effect not stated beside the values; conditions: 30 µM; note: in the data most compounds retested in dose-response had high values
# T1 sequence (whole entry): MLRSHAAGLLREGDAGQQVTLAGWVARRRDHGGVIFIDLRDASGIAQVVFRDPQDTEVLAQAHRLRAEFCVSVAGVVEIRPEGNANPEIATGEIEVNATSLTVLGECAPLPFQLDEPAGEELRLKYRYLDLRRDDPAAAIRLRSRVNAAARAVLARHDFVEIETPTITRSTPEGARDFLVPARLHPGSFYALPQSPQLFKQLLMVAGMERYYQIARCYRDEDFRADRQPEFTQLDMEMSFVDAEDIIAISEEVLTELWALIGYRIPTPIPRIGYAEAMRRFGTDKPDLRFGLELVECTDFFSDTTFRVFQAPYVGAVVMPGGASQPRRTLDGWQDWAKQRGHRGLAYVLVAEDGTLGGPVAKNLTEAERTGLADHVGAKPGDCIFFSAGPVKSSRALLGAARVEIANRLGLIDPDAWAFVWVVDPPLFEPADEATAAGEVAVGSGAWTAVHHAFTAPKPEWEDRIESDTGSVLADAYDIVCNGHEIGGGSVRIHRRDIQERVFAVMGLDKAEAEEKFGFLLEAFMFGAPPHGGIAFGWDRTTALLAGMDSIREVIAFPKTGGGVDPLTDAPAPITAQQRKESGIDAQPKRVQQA
# [2] = biological target: Shiga toxin 2 (Escherichia coli O157:H7) (UniProt P09385+P09386); assay: E. coli 0.157:H7 Shiga Toxin SOP - stx2 screening assay; assay type: functional; set-up: scale not given: direction of the effect not stated beside the values; conditions: 30 µM
SMILES,Percent Effect [1] [%],Percent Effect [2] [%]
CCN(CC)Cc1ccc(C(=O)N2CCCCC2Cn2cccn2)o1 (stereo not drawn),3.47,1.31
Cn1ncc2c1CCCC2NCc1cnc(-c2ccccc2)nc1 (stereo not drawn),8.81,-1.99
CN(C)C(=O)c1cnc2n1CCN(Cc1ccccc1)C2,0.632,-28
Cc1cncc(C(=O)N2CCCCC2c2nc(C)cs2)c1 (stereo not drawn),-9.59,-42.4
O=C(NCCn1ccnc1)c1cccc(F)c1,3.65,24.2
Cc1nc(CN(C)C2CCN(Cc3ccc4c(c3)OCCO4)C2)no1 (stereo not drawn),-4.04,5.87
O=C(c1cccs1)N1CCC(O)(CN2CCc3ccccc3C2)C1 (stereo not drawn),-5.2,-25.3
CCc1nc(CN2CCCC(NCc3nc4cccnc4[nH]3)C2)no1 (stereo not drawn),-3,-27.7
CCCN(C)C(=O)c1ccc2c(c1)[nH]c(=O)n2CCOCC,-2.29,-18.9
O=C(c1cnccn1)N1CCOC2(CCN(Cc3ccsc3)CC2)C1,-1.8,-12.9
Cc1nn(C)c(C)c1C1COCCN1C(=O)c1ccccc1 (stereo not drawn),-8.71,-37.5
O=C(NCc1ccccn1)[C@@H]1COC[C@H]2CN(C3CCOCC3)C[C@H]21,7.53,-6.42
Cc1nc(C)n(CC2CN(Cc3cccnc3)CCO2)n1 (stereo not drawn),5.17,26.5
CCOC(=O)N1CCC(C(=O)c2cc(F)ccc2F)CC1,1.26,36.2
O=C(NCc1ccco1)[C@H]1C[C@H]2OCC[C@H]2N(S(=O)(=O)C2CC2)C1,0.786,-24.1
CCC1(CO)CCCN(c2ncccc2C#N)C1 (stereo not drawn),-1.73,-8.75
Cc1cc(C)n(CC2CCCN2C(=O)c2cccc3[nH]ncc23)n1 (stereo not drawn),-2.45,-17.6
COc1ccc(C)cc1CN1CCCC1Cn1nc(C)nc1C (stereo not drawn),-7.82,-25.1
Cc1cc(C)n(-c2ccc(CNCc3ccc(OC(C)C)cc3)cn2)n1,-4.39,29.5
